POLI inh – DNA polymerase iota (human) inhibition; Q9UNA4; Pol iota fluorescent replication assay, 10 min; Potency, µM (highest dose often 115 µM), without a hit: at the top dose activity, negative = inhibition, actives largely listed as inhibitors; 1% of 390,000 active; further: potency means the concentration at half of the fitted maximal effect
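Fluorescent replication assay read twice, at 0 min and 10 min after adding 50 nM (final) substrate. Enzyme (10 nM) and compounds were first incubated 15 min at room temperature; enzyme-free buffer wells were negative controls.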
Pol kappa inh-1 – DNA polymerase kappa (human) inhibition; 0.53% of 400,000 active; purified Pol kappa, fluorescent DNA synthesis assay, 10 min; Q9UBT6; Potency, µM (highest dose often 107 µM), for inactives: top-dose activity, negative = inhibition, hits mostly inhibitors; further: potency means the concentration at half of the fitted maximal effect; on the % scale 0 is the no-effect control and ±100 the full control effect
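10 nM Pol kappa was preincubated with compounds for 15 min at room temperature. Reaction started with 50 nM (final) substrate. Fluorescence read kinetically at 0 and 10 min.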
FEN1 inhibitor – human FEN1 inhibition | Recombinant FEN1 flap cleavage, fluorescence, 15 min | Potency, µM (series often up to 114 µM), without a hit: at the top dose activity change, negative = inhibition, actives largely listed as inhibitors | 0.35% of 390,000 active | AID 588795; further: potency means the concentration at half of the fitted maximal effect; on the % scale 0 is the no-effect control and ±100 the full control effect; nearly all actives have a fitted effect of over 65% in size
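FEN1 at 10 nM preincubated with compounds 15 min at room temperature, then flap DNA substrate added at 50 nM final. Signal read at 0 and 15 min; concentration-response fitted with four-parameter Hill equation.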
Pol eta inh-1 – inhibitors of human DNA polymerase eta | recombinant Pol eta, fluorescent DNA replication assay | Potency, µM (top dose mostly 114 µM), for inactives: at the highest dose activity change, negative = inhibition, hits mostly inhibitors | 1.2% of 390,000 active; further: potency means the concentration at half of the fitted maximal effect; on the % scale 0 is the no-effect control and ±100 the full control effect
Target sequence (Q9Y253 whole entry, looked up): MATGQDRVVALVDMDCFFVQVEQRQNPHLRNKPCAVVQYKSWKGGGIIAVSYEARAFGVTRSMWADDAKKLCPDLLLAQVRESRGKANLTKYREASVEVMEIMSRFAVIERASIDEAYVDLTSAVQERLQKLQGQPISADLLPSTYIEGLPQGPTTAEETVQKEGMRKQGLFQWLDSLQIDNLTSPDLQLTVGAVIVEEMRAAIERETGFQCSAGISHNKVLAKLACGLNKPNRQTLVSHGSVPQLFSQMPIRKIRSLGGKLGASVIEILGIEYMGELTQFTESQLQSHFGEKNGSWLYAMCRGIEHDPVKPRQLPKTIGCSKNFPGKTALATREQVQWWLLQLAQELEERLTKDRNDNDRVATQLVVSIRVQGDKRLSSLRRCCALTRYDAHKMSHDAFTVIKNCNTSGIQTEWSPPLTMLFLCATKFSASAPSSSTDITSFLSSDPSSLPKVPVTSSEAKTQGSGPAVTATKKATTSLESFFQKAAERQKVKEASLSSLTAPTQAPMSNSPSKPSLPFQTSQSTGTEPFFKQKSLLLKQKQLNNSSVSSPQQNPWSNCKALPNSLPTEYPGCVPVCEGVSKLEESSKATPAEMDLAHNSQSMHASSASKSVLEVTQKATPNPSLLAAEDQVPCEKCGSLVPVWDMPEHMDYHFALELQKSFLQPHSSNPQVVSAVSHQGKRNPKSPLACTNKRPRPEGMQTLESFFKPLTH
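Pol eta at 10 nM preincubated with compounds 15 min at room temperature; reaction started with fluorescent substrate (50 nM final) and read kinetically at 0 and 10 min.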
WRN inhibitor – WRN helicase (human) inhibition | Q14191 | WRN helicase unwinding, fluorescent forked duplex, kinetic | Potency, µM (doses to about 114 µM), for inactives: at the highest dose activity change, negative = inhibition, most hits filed as inhibitors | 0.46% of 360,000 active | AID 651768; further: potency means the concentration at half of the fitted maximal effect; on the % scale 0 is the no-effect control and ±100 the full control effect; nearly all actives have a fitted effect of over 55% in size
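Fluorescence dequenching readout, ex 525 nm/em 598 nm, kinetic mode: forked duplex DNA (100 nM final) with adjacent fluorophore and quencher unwound by WRN (20 nM final) with 2 mM ATP. Compound preincubation 15 min, room temperature.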
POLB inh – blocks human DNA polymerase beta activity; P06746; AID 485314; Potency, µM (titrated, usually from 114 µM), without a hit: at the top dose activity change, negative = inhibition, usual class: inhibitors; 1.3% of 340,000 active; Pol beta primer extension/strand displacement, fluorescence kinetic; further: potency means the concentration at half of the fitted maximal effect; on the % scale 0 is the no-effect control and ±100 the full control effect
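Reaction started by 50 nM substrate onto compound-treated Pol beta (10 nM, 15 min preincubation, room temperature); plates read at 0 min and 10 min. Normalized concentration-effect data fitted by four-parameter Hill equation.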
Pol iota confirm – Confirm cherry-picked inhibitors of human polymerase iota. Potency, µM, hits mostly inhibitors. AID 720496. shares compounds with Pol kappa inh-1. Pol iota primer extension, TAMRA/BHQ fluorescence. 77% of 1,500 active; further: potency means the concentration at half of the fitted maximal effect
GALK inh confirm – galactokinase (human) inhibition, confirmation | purified GALK, Kinase-Glo ATP depletion luminescence | Potency, µM (doses to about 115 µM), inactives show at the top dose activity, negative = inhibition, actives largely listed as inhibitors | shares compounds with Pol eta inh-1 | 70% of 150 active
GALK redox cs – generates H2O2 by redox cycling, flagging GALK artifacts; shares compounds with Pol eta inh-1; Phenol red-HRP H2O2 redox cycling, absorbance 600 nm; Potency, µM (series often up to 115 µM), for the others: top-dose activity change, negative = H2O2 signal, usual class: inhibitors; 40% of 150 active; AID 2035
HEK293 viability – counter-screen for GALK inhibitors: HEK293 cell cytotoxicity | shares compounds with Pol eta inh-1 | HEK-293 viability, ATP luminescence (CellTiter-Glo), 24/48 h | Potency, µM (series often up to 46.1 µM), for the others: at the top dose activity change, negative = cytotoxicity, hits mostly inhibitors | 10% of 170 active | AID 2547; further: potency means the concentration at half of the fitted maximal effect; on the % scale 0 is the no-effect control and ±100 the full control effect
Pol kappa inh-2 – confirmation of human DNA polymerase kappa inhibitors. purified Pol-kappa, fluorescent strand-displacement substrate. Potency, µM, actives largely listed as inhibitors. shares compounds with Pol eta inh-1. 76% of 920 active; further: potency means the concentration at half of the fitted maximal effect
Pol eta inh-2 – confirmation of human DNA polymerase eta inhibitors; shares compounds with Pol eta inh-1; Pol eta primer extension, TAMRA/BHQ fluorescence, 10 min; Potency, µM, most hits filed as inhibitors; 64% of 2,600 active; AID 720502; further: potency means the concentration at half of the fitted maximal effect
* = called active by the depositor; u = inconclusive; x = no result shown; [ ] = remark or other dose. This is a sample that favours compounds with a hit; in the whole collection about 2.4% have one here. The call rests on the fitted dose curve; in most records, active means well fitted curve in the direction sought with a large enough effect; inconclusive means small, poorly fitted or top-dose-only effect, or another doubt; inactive means no such curve, though single readings can be large; an effect the other way counts as inactive or inconclusive.

SMILES	POLI inh	Pol kappa inh-1	FEN1 inhibitor	Pol eta inh-1	WRN inhibitor	POLB inh	Pol iota confirm	Pol eta inh-2	others
C=CCn1c(O)c(N=NC(=O)CNC(=O)/C=C/c2ccco2)c2ccccc21	28µM*	u	u	50µM*	u	14µM*	38*	76*
C/C=C/C=C\C(=O)Nc1cccc(C2=NOC3(C2)C[C@H](C(N)=O)N(C(=O)/C=C/C)C3)c1 (some centres undefined)	u	u	0%	22µM*	u	u	34*	38*
CCC(C)NC(=O)Cn1c(=O)n(Cc2ccc(C(=O)NCc3ccccc3OC)cc2)c(=O)c2ccccc21 (centres undefined)	-12%	-2%	-3%	-5%	x	u	x	x
O=C(O)c1ccc(/C=N/NC(=O)c2ccc(CN3c4cccc5cccc(c45)S3(=O)=O)cc2)cc1	25µM*	u	u	22µM*	u	u	u	60*
Cc1c(-c2ccc(Cl)cc2)c(=O)oc2c(CN3CCN(C)CC3)c(O)ccc12	-25%	-1%[60.1 µM]	-2%	1%	x	-17%	x	x
COc1ccc(N2Cc3cccc(C(=O)Nc4ccc(C)cc4)c3C2=O)cc1	79µM*	u	-11%	x	x	13µM*	u	u	Pol kappa inh-2=38*
Cn1nc(-c2ccc(Cl)cc2)nc2c(=O)n(C)c(=O)nc1-2	-89%	-11%	-21%	x	x	u	1.2*	1.1*	GALK inh confirm=1.2µM*;GALK redox cs=1.1µM*;HEK293 viability=14µM*
COc1cc(-c2ccc(Nc3ccccc3C(=O)O)c(OC)c2)ccc1Nc1ccccc1C(=O)O	7.9µM*	32µM*	u	10µM*	32µM*	u	67*	30*	Pol kappa inh-2=19*
CC(/C=C1\SC(=S)N(c2ccc(C(=O)O)cc2)C1=O)=C\c1ccccc1	20µM*	-37%	-1%	22µM*	u	-24%	38*	43*
CCn1c(SCC(=O)Nc2sc3c(c2C#N)CCCC3)nnc1-c1ccco1	-1%	10%	-2%	-6%	-3%	-2%	x	x
Cc1nnc(NC(=O)CCSCCC(=O)Nc2nnc(C)s2)s1	18µM*	79µM*	-23%	3.2µM*	50µM*	28µM*	42*	27*	Pol kappa inh-2=21*
CC(C)Nc1nc(NC(C)C)nc(Nn2cnnc2)n1	-11%	-21%	0%	2%	-4%	-1%	x	x
O=C(Nc1cccc(F)c1)N1CC[C@@]2(CCCN(C(=O)c3cc(C(F)(F)F)cc(C(F)(F)F)c3)C2)C1	x	-3%[60.1 µM]	x	x	x	x	x	x
O=C(O)c1ccc(NC2=C/C(=N/S(=O)(=O)c3cccs3)c3ccccc3C2=O)cc1	x	x	x	8.9µM*	-16%[11.6 µM]	x	30*	21*
COC(=O)c1ccc(COc2ccccc2/C=C/C(=O)c2ccc(OCC(=O)O)cc2)cc1	u	-8%	u	22µM*	u	50µM*	47*	48*
O=C(O)C(C(=O)/C=C/c1ccco1)=C1SCCS1	4µM*	45µM*	-35%	8.9µM*	u	25µM*	53*	48*
CCCSC1=N/C(=C\C=C\c2ccco2)C(=O)S1	10µM*	22µM*	50µM*	7.1µM*	u	5.6µM*	u	60*
O=c1c(-c2ccc(O)cc2)coc2c(C3OC(CO)C(O)C(O)C3O)c(O)ccc12 (centres undefined)	x	-12%[60.1 µM]	x	x	x	x	x	x
O=C(O)CN1C(=O)/C(=C\c2cc([N+](=O)[O-])ccc2OCc2ccccc2Cl)SC1=S	28µM*	u	-16%	22µM*	45µM*	40µM*	u	u
O=C(N/N=C/c1ccc([N+](=O)[O-])o1)c1cc2c(ccc3ccccc32)o1	u	-25%	u	32µM*	-23%[11.6 µM]	3.2µM*	27*	19*
O=c1cc(-c2ccc(O)c(O)c2)oc2c1ccc1ccccc12	10µM*	35µM*	u	3.2µM*	u	x	27*	4.8*	Pol kappa inh-2=21*
O=C1C=CC(=O)N1c1ccc(Nc2ccccc2)cc1	-16%	-20%	2%	1%	u	x	x	x
CCCCOC(=O)c1ccc(NC(=O)Cn2nnc3sc4c(c3c2=O)CCCC4)cc1	2%	-10%	-19%	x	x	0%	x	x
CCCCCCc1c(C)c2ccc(OCC(=O)N[C@@H](Cc3ccccc3)C(=O)O)cc2oc1=O	0%	-6%	-22%	35µM*	-7%	14%	84*	u
COc1ccc(C(=O)N2CCC3(CCN(Cc4cc(C(F)(F)F)cc(C(F)(F)F)c4)CC3)CC2)cc1	x	-18%[60.1 µM]	x	x	x	x	x	x
CCC1Oc2ccc(C)cc2N(CC(=O)NCc2ccc(OC)cc2)C1=O (centres undefined)	u	-20%	-21%	-6%	x	47%	x	x
O=C(CSc1nccc(=O)[nH]1)N1N=C2/C(=C/c3ccco3)CCCC2C1c1ccco1 (centres undefined)	45µM*	u	-2%	25µM*	u	28µM*	38*	30*
O=C(c1cnccn1)N1CCC2(CC1)CCN(c1ccccc1)CC2	x	-7%[60.1 µM]	x	x	x	x	x	x
O=c1c(-c2cccs2)nc2cnc(N3CCNCC3)nc2n1C1CC1	x	-2%[60.1 µM]	x	x	x	x	x	x
